# Experimental data taken from PubChem BioAssay (NCATS).
# “And” between values parts separate entries of the source, which are not always exact repeats. Equal values may be shown once. Inconclusive results are not listed. Unmarked numbers belong to inactive results. The source made the active and inactive calls. Calls come from the whole dose curve; as a rule, active = well fitted curve in the direction sought with a large enough effect; inconclusive = small, poorly fitted or top-dose-only effect, or another doubt; inactive = no such curve, though single readings can be large; an effect the other way counts as inactive or inconclusive.
# Experiments:
# [1] = target: Cellular tumor antigen p53 (Homo sapiens) (UniProt P04637); test: Primary qHTS for small molecule compounds that upregulate eGFP-tagged delta133p53alpha (in N-terminal) cells. (AID 2060322); conditions: NCI-H358 eGFP-delta133p53alpha fluorescence, 24 h; activation: hits give high values; note: nearly all actives have a fitted effect of over 75% in size; note: potency is the fitted concentration of half-maximal effect;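 for activation: cells pre-induced with doxycycline then dosed without doxycycline; 0% = DMSO vehicle and 100% = reference activator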
# How it was run: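 NCI-H358 cells pre-induced 24 h with 10 ng/ml doxycycline for eGFP-delta133p53alpha, plated dox-free and exposed 24 h at 37C to titrated compounds. Fixed, Hoechst-stained; gated GFP peak intensity by laser scanning cytometry, normalized to DMSO (0%) and 57.5 uM 5-azacytidine (100%).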
# [2] = target: Aldehyde dehydrogenase, mitochondrial (Homo sapiens) (UniProt P05091); test: qHTS for Inhibitors of the Aldehyde Dehydrogenase Family (ALDH2) Primary screen (AID 2061308); conditions: ALDH2 enzyme inhibition qHTS, 1536-well; series mostly up to 56 µM;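 note: plate controls were vehicle for no effect and reference inhibitor for full effect; nearly all actives have a fitted effect of over 55% in size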
# [3] = target: Retinaldehyde dehydrogenase 3 (Homo sapiens) (UniProt P47895); test: qHTS for Inhibitors of the Aldehyde Dehydrogenase Family (ALDH1A3) Primary screen (AID 2061315); conditions: ALDH inhibition qHTS; series mostly up to 56 µM;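 note: plate controls were DMSO vehicle for no effect and reference inhibitor for full effect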
# [4] = BET inhibitor-based combinations targeting novel dependencies in MECOM-rearranged (r) AML: SET-2 cell line (AID 2202231); conditions: SET-2 AML cells viability, CellTiter-Glo luminescence, 48 h; viability: hits give low values, concentration not given here; note: nearly all actives have a fitted effect of over 35% in size; note: potency is the fitted concentration of half-maximal effect;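 for viability: plate controls were DMSO treated cells for no effect and wells without cells for full effect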
# How it was run: (§1)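 Luminescent ATP readout (CellTiter-Glo) after 48 hr drug exposure gives viability. Curves span 11 concentrations and are normalized to DMSO and empty wells. Activity is reported as area under the curve and its Z-transform within each cell line.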
# [5] = BET inhibitor-based combinations targeting novel dependencies in MECOM-rearranged (r) AML: OCI-AML3 cell line (AID 2202232); conditions: CellTiter-Glo luminescence, 48 h; Potency: OCI-AML3 viability; series mostly up to 46 µM; note: nearly all actives have a fitted effect of over 35% in size; note: potency is the fitted concentration of half-maximal effect
# How it was run: as §1
# [6] = BET inhibitor-based combinations targeting novel dependencies in MECOM-rearranged (r) AML: MV-4-11 cell line (AID 2202233); conditions: MV-4-11 AML viability, CellTiter-Glo luminescence, 48 h; series mostly up to 46 µM; note: nearly all actives have a fitted effect of over 45% in size; note: potency is the fitted concentration of half-maximal effect
# How it was run: (§2)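 Luminescent ATP readout (CellTiter-Glo, 15 min at room temperature) after 48 hr drug exposure gave viability. Dose-response curves, normalized to DMSO and empty-well controls, were summarized as area under the curve and its mean-centred Z-score.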
# [7] = BET inhibitor-based combinations targeting novel dependencies in MECOM-rearranged (r) AML: HNT-34 cell line (AID 2202234); conditions: HNT-34 AML viability, CellTiter-Glo luminescence, 48 h; series mostly up to 46 µM; note: nearly all actives have a fitted effect of over 35% in size; note: potency is the fitted concentration of half-maximal effect
# How it was run: as §2
# [8] = BET inhibitor-based combinations targeting novel dependencies in MECOM-rearranged (r) AML: UCSD-AML1 cell line (AID 2202235); conditions: UCSD-AML1 AML cells viability, CellTiter-Glo, 48 h; series mostly up to 46 µM; note: nearly all actives have a fitted effect of over 40% in size; note: potency is the fitted concentration of half-maximal effect
# How it was run: as §2
# [9] = BET inhibitor-based combinations targeting novel dependencies in MECOM-rearranged (r) AML: AML-191 cell line (AID 2202236; note: nearly all actives have a fitted effect of over 35% in size; note: potency is the fitted concentration of half-maximal effect); conditions: AML-191 viability, CellTiter-Glo luminescence, 48 h; series mostly up to 46 µM
# How it was run: as §1
# [10] = BET inhibitor-based combinations targeting novel dependencies in MECOM-rearranged (r) AML: AML-194 cell line (AID 2202237; note: nearly all actives have a fitted effect of over 40% in size; note: potency is the fitted concentration of half-maximal effect); conditions: AML-194 (MECOM-r AML) viability, CellTiter-Glo, 48 h; series mostly up to 46 µM
# How it was run: as §1
# Cellular tumor antigen p53 (Homo sapiens), sequence (P04637 whole entry, looked up): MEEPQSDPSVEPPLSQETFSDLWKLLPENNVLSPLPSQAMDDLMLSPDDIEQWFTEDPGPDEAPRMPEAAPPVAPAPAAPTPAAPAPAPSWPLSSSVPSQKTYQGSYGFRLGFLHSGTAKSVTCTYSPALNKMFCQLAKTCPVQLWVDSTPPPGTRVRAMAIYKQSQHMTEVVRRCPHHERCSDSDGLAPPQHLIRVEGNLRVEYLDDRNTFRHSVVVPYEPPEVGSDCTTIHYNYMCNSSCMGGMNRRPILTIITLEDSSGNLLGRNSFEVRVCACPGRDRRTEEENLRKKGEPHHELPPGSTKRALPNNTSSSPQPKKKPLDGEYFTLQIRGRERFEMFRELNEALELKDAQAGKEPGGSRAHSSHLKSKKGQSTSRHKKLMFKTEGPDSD
Compound,Potency [1],Potency [2],Potency [3],Potency [4],Potency [5],Potency [6],Potency [7],Potency [8],Potency [9],Potency [10],activation [1],viability [4]
O=C(Nc1ccnc(NC(=O)C2CC2)c1)c1c(Cl)cccc1Cl,12 µM (active),inactive,inactive,7.42 µM (active),7.42 µM (active),4.68 µM (active),4.17 µM (active),3.32 µM (active),5.25 µM (active),7.42 µM (active),–,–
CNC(=O)c1c(-c2ccc(F)cc2)oc2cc(N(CCO)S(C)(=O)=O)c(C3CC3)cc12,–,inactive,inactive,–,inactive,inactive,inactive,inactive,inactive,inactive,-6.02% and -15.2%,119%
Cc1ncc(NC(=O)c2ccc(CN3CCN(C)CC3)c(C(F)(F)F)c2)cc1Nc1nccc(-c2cccnc2)n1,23.9 µM (active),inactive,inactive,23.5 µM (active),14.8 µM (active),3.32 µM (active),0.0295 µM (active),inactive,18.6 µM (active),23.5 µM (active),–,–
NS(=O)(=O)c1cc(Cl)c(Cl)c(S(N)(=O)=O)c1,–,inactive,inactive,–,inactive,inactive,inactive,inactive,inactive,inactive,-9.17% and 1%,115%
CS(=O)(=O)c1ccc(C(=O)Nc2ccc(Cl)c(-c3ccccn3)c2)c(Cl)c1,–,inactive,inactive,–,inactive,inactive,inactive,inactive,inactive,inactive,-14.7% and -1.91%,106%
CNc1nc(C)nc(N[C@H]2CCC[C@@H](C(=O)NCc3ccc(C#N)cc3C(F)(F)F)C2)n1,–,inactive,inactive,–,inactive,16.6 µM (active),inactive,inactive,inactive,inactive,10%,108%
Nc1ccn(C2CO[C@H](CO)O2)c(=O)n1 (stereo not given in full),–,inactive,inactive,–,inactive,inactive,inactive,inactive,inactive,inactive,-4.75%,113%
N#CCNC(=O)c1ccc(-c2ccnc(Nc3ccc(N4CCOCC4)cc3)n2)cc1,8.49 µM (active),inactive,inactive,4.17 µM (active),16.6 µM (active),0.833 µM (active),2.95 µM (active),1.48 µM (active),4.68 µM (active),5.25 µM (active),–,–
Cc1nc([C@](C)(O)CO)sc1-c1cnc(N)c(O[C@H](C)c2cc(F)ccc2-n2nccn2)c1,–,inactive,inactive,10.5 µM (active),0.742 µM (active),6.61 µM (active),11.8 µM (active),1.32 µM (active),0.833 µM (active),1.18 µM (active),-10.7%,–
Cc1cnc(Nc2ccc(F)cc2Cl)nc1-c1c[nH]c(C(=O)N[C@H](CO)c2cccc(Cl)c2)c1,–,inactive,inactive,23.5 µM (active),4.68 µM (active),20.9 µM (active),18.6 µM (active),20.9 µM (active),16.6 µM (active),18.6 µM (active),12% and 13.4%,–
C[C@@H](Oc1cc(-c2cnn(C3CCNCC3)c2)cnc1N)c1c(Cl)ccc(F)c1Cl,–,inactive,inactive,10.5 µM (active),5.9 µM (active),2.35 µM (active),1.18 µM (active),1.66 µM (active),1.18 µM (active),1.48 µM (active),-17.6%,–
C1Cc2[nH]nc(-c3nn[nH]n3)c2C1,–,inactive,inactive,–,inactive,inactive,inactive,inactive,inactive,inactive,0.623% and -10.5%,120%
CC1=C(CO)C(=O)O[C@@H]([C@@H](C)[C@H]2CC[C@H]3[C@@H]4C[C@H]5O[C@]56[C@@H](O)C=CC(=O)[C@]6(C)[C@H]4CC[C@]23C)C1,1.47 µM (active),inactive,inactive,0.59 µM (active),0.742 µM (active),0.662 µM (active),0.118 µM (active),0.417 µM (active),0.372 µM (active),0.372 µM (active),–,–
CCOc1cc2ncc(C#N)c(Nc3ccc(OCc4ccccn4)c(Cl)c3)c2cc1NC(=O)/C=C/CN(C)C,9.28 µM (active),inactive,inactive,4.68 µM (active),5.9 µM (active),2.09 µM (active),1.32 µM (active),3.72 µM (active),5.25 µM (active),5.25 µM (active),–,–
